{"source": "PubChem BioAssay (NCI)", "note": "The panel holds about 83,000 compounds, 20% with a hit somewhere; the sample as a whole holds those more often.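 Treatment: one concentration, 48 hours, 96-well format. Scoring: percent growth, with anything below 10 considered active.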 Unmarked numbers belong to inactive results. Activity calls are given as the source filed them.", "data": [{"tested_on": "SK-MEL-2 melanoma", "experiment": "NCI-60 one-dose screen, 48 h (100 = growth as untreated, 0 = no growth, -100 = all killed)", "settings": "10 µM unless noted", "values": [{"smiles": "O=c1ccn(-c2ncnc3nc[nH]c23)cc1", "growth": "90.9%"}, {"smiles": "CCN(CC)c1ccc(CNc2ccnc3ccccc23)cc1", "growth": "79.3%"}, {"smiles": "COc1ccc(CN2CCc3c(Sc4ccccc4)nc(N)nc3C2=O)c(OC)c1", "growth": "58.6%"}, {"smiles": "COc1ccc(/C=C\\c2cc(OC)c(OC)c(OC)c2)cc1OC(=O)c1cccc(Cn2cc(CCOC(=O)c3cccc(Cn4nnc5c4C(=O)c4ccccc4C5=O)c3)nn2)c1", "growth": "50.9%"}, {"smiles": "CCCCN(CCCC)C(=O)CC", "growth": "112%"}, {"smiles": "O=C1Nc2ccc3c(c2/C1=C\\c1cc2c(cc1Br)OCO2)OCO3", "growth": "42.4%"}, {"smiles": "O=C1/C(=C/c2ccccc2)CN(C(=O)CCN2CCC(=NO)CC2)C/C1=C\\c1ccccc1", "growth": "55.2%"}, {"smiles": "COc1ccc2c(c1)[nH]c(=O)c1c3cc(OC)ccc3cn21", "growth": "71.7%"}, {"smiles": "COc1ccc(Nc2nc(N)nc3c2CCN(Cc2ccc(OC)cc2OC)C3=O)cc1", "growth": "93.7%"}, {"smiles": "Cn1ccc(=O)c(S(N)(=O)=O)c1", "growth": "99.8%"}, {"smiles": "Cc1cc(N/N=C/c2nc(-c3ccccc3)oc2C)c2cc(Br)ccc2n1", "growth": "106%"}, {"smiles": "Cc1nn(-c2ccc([N+](=O)[O-])cc2)c2ncnc(NCCc3ccccc3)c12", "growth": "110%"}, {"smiles": "CCN(CC)CCC(CNc1ccnc2cc(Cl)ccc12)c1ccc(Cl)cc1", "note": "(centres undefined)", "growth": "-75.7% (active)"}, {"smiles": "OC(c1cc2cc(Br)ccc2c2cc(Br)ccc12)C1CCCCN1", "note": "(centres undefined)", "growth": "-73.5% (active)"}, {"smiles": "C=C1CCC2C3(C)COC(c4c(OC)cccc4OC)OC3CCC2(C)C1C/C=C1/C(=O)OCC1O", "note": "(centres undefined)", "growth": "50%"}, {"smiles": "COC(=O)c1cc2cc(-c3ccc(OC)cc3)cnc2[nH]1", "growth": "8.37% (active)"}, {"smiles": "Cc1ccc(S(=O)(=O)n2cc(C(=O)C(=O)N3CCOCC3)c3ccccc32)cc1", "growth": "97%"}, {"smiles": "COc1ccc(-c2nc(/C=N/Nc3cc(C)nc4ccc(Cl)cc34)c(C)o2)cc1", "growth": "101%"}, {"smiles": "O=C1c2ccccc2-c2ccccc2C1(Cl)Cl", "growth": "-71% (active)"}, {"smiles": "COc1ccc(-c2cn(-c3cccc(C(=O)/C=C/c4cc(OC)c(OC)c(OC)c4)c3)c(=O)[nH]2)cc1OC", "growth": "75.3%"}, {"smiles": "CCCCCCCCCCCCNC(=O)[C@H]1CSC(c2ccsc2)N1", "note": "(some centres undefined)", "growth": "-91% (active)"}, {"smiles": "COc1cc(C2NN=C3c4ccccc4CCC32)cc(OC)c1OC", "note": "(centres undefined)", "growth": "76.9%"}, {"smiles": "O=C(N/N=C/C=C\\c1ccccc1)C(=O)N/N=C/C=C/c1ccccc1", "growth": "109%"}, {"smiles": "CN1CCN(Cc2ccc(NC(=O)c3cncc(C#Cc4cnc(N)c5ccncc45)c3)cc2C(F)(F)F)CC1", "growth": "-25.2% (active)"}, {"smiles": "N=C(N)c1ccc(-c2ccc(-c3ccc4ccccc4c3)s2)cc1", "growth": "104%"}, {"smiles": "COc1cc(/C=C/C(=O)c2cccc(-n3cc(-c4cc(OC)c(OC)c(OC)c4)[nH]c3=O)c2)cc(OC)c1OC", "growth": "-2.34% (active)"}, {"smiles": "N=C(N)c1ccc(-c2ccc(-c3ccc(-c4cccs4)s3)s2)cc1", "growth": "108%"}, {"smiles": "COc1ccc(-c2ccc(-c3ccc(C(=N)N)s3)s2)cc1Cl", "growth": "96.2%"}, {"smiles": "O=c1[nH]c2ccc(Br)cc2c2c1C(c1ccc(Cl)cc1)c1c(ncn3nc(-c4ccco4)nc13)O2", "note": "(centres undefined)", "growth": "89.1%"}, {"smiles": "N=C(N)c1ccc(-c2cc(Cl)cc(Cl)c2)cn1", "growth": "101%"}, {"smiles": "Cc1nc2ncccc2nc1Nc1ccc(S(=O)(=O)Nc2cncs2)cc1", "growth": "103%"}, {"smiles": "Cc1cc(N/N=C/c2nc(-c3ccccc3)oc2C)c2cc(Cl)ccc2n1", "growth": "110%"}, {"smiles": "Cc1nc2ncccc2nc1Nc1ccc(S(=O)(=O)Nc2ccccn2)cc1", "growth": "104%"}, {"smiles": "NC(=S)N/N=C1\\CCCC(C(F)(F)F)C1", "note": "(centres undefined)", "growth": "102%"}, {"smiles": "Oc1ccc2cc(Br)ccc2c1-c1c(O)ccc2cc(Br)ccc12", "growth": "74.9%"}, {"smiles": "CCC(=O)Oc1ccc(/C(=C(/C)Cc2cccc(OC)c2)c2ccc(OCCN(C)C)cc2)cc1", "growth": "100%"}, {"smiles": "COC1=C(OC)C(=O)C(CCCCCCCCCC[P+](c2ccccc2)(c2ccccc2)c2ccccc2)=C(C)C1=O", "growth": "-42.7% (active)"}, {"smiles": "O=C(CN1CCN(c2cc3c(cc2F)c(=O)c(C(=O)N/N=C/c2ccccc2O)cn3C2CC2)CC1)N/N=C\\c1ccccc1O", "growth": "33.2%"}, {"smiles": "COc1ccc(-c2ccc(-c3ccc(C(=N)N)cn3)s2)cc1OC", "growth": "109%"}]}]}
